Assay outcomes as filed in PubChem BioAssay.
Coupling enz: counter-screen for Giardia aldolase inhibitors: coupling enzyme system; activity change, negative = inhibition, % at 58.2 µM, hits read low; AID 2472; 0.67% of 290,000 active; coupling enzyme system counterscreen, AmpLite Red fluorescence; in the data active = activity change below about -30%
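Final compound at 57.5 uM, incubated 10 min at RT with coupling enzyme reagent (glyceraldehyde-3-phosphate), then 20 min with substrate and AmpLite Red detection. Fluorescence read at 525/598 nm; tests interference with the coupling assay, not aldolase inhibition.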
GALK inhibitor: blocks human galactokinase activity; Purified GALK, Kinase-Glo residual ATP luminescence; Potency, µM (doses to about 57.5 µM), usual class: inhibitors; P51570; 0.007% of 270,000 active
Target sequence (P51570 whole entry, looked up): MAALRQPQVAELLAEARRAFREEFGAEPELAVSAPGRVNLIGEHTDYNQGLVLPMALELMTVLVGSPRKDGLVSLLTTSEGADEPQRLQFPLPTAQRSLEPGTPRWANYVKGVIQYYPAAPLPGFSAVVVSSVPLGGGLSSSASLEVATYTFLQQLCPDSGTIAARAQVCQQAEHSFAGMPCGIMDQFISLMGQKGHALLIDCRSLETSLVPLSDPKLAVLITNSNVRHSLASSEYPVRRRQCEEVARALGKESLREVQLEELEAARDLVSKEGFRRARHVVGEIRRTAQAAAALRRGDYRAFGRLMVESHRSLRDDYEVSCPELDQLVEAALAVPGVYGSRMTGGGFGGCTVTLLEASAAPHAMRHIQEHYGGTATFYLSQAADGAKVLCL
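Galactose (100 uM) and ATP (35 uM) were turned over by 5 nM GALK for 1 h at RT. Kinase-Glo Plus then converted the remaining ATP into a luminescent signal.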
TrxR1 substrate: is turned over as a substrate by rat TrxR1; O89049; purified TrxR1 substrate turnover, NADPH consumption readout; Potency, µM (doses to about 114 µM); 0.01% of 390,000 active; AID 588456; note: nearly all actives have a fitted effect of over 50% in size
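Rat TrxR1, dispensed at 90 nM, was prereduced with 400 uM NADPH (final) for 5 min at ~22 deg C, then incubated with compound 15 min before 400 uM selenite. A first-read NADPH fluorescence drop versus no-compound background flagged substrates.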
rTrxR1 inhibitor: rat TrxR1 inhibition. recombinant rTrxR1, NADPH fluorescence consumption, selenite substrate. AID 588453. Potency, µM (series often up to 114 µM), usual class: inhibitors. O89049. 1% of 390,000 active; note: nearly all actives have a fitted effect of over 65% in size
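Rat TrxR1 (90 nM in the dispensed reagent) was pre-reduced with 400 uM NADPH for 5 min at room temperature, then incubated with compound for 15 min. After 400 uM selenite was added, NADPH fluorescence (Ex 340/Em 450 nm) was followed for 8 min.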
VP16 counter: Gal4-VP16 reporter inhibition counter-screen; AID 2546; Drosophila S2 Gal4-VP16 UAS-luciferase, luminescence, 20 h; 3.5% of 310,000 active; Potency, µM (titrated, usually from 53.6 µM), usual class: inhibitors;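 note: Gal4-VP16 expression switched on by copper sulfate through the metallothionein promoter; nearly all actives have a fitted effect of over 50% in size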
RORg inh: inhibitors of mouse ROR gamma transcriptional activity | AID 2551 | Potency, µM (titrated, usually from 53.6 µM), hits mostly inhibitors | P51450 | 5.4% of 310,000 active | Drosophila S2 Gal4-RORgamma UAS-luciferase reporter, 20 h; note: nearly all actives have a fitted effect of over 60% in size
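Luminescence from a UAS-regulated Photinus luciferase reporter in stably transfected Drosophila Schneider cells is measured; decreased signal marks ROR gamma inhibition. Fusion expression is induced by 700 uM copper sulfate for 20 hr.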
Each line names hits and unclear results; the compound was inactive in the other large screens. Rows were chosen to be rich in hits. Some 5.9% of all compounds tested hit in one or more screens of this group. Unless noted, calls come from the whole dose curve; as a rule, active = well fitted curve in the direction sought with a large enough effect; inconclusive = small, poorly fitted or top-dose-only effect, or another doubt; inactive = no such curve, though single readings can be large; an effect the other way counts as inactive or inconclusive.

CCN1CCCC1CNC(=O)Cn1cc2c(n1)CCC(C)C2 (stereo unspecified)	none
CN(C)c1ccc(Cc2cc3c(O)ccc(O)c3cc(Cc3ccc(N(C)C)cc3)c2=O)cc1	rTrxR1 inhibitor 11µM (no result: Coupling enz, GALK inhibitor, VP16 counter, RORg inh)
C/C(=N\NC(=O)c1ccccc1-n1cccc1)C1CC1	none
COc1ccc(NC(=S)N(CCc2c(C)[nH]c3ccc(C)cc23)Cc2cccnc2)cc1	RORg inh inconclusive (no result: GALK inhibitor)
CCc1ccc2nc(NC3=NCN(CCN4CCOCC4)CN3)nc(C)c2c1	none (no result: TrxR1 substrate, rTrxR1 inhibitor)
COc1ccc(-c2csc(NC(CO)c3nc4ccccc4n3Cc3ccc(C)cc3)n2)cc1 (stereo unspecified)	none (no result: Coupling enz, GALK inhibitor, VP16 counter, RORg inh)
O=C(COc1ccccc1)N1N=C(c2cccnc2)CC1(O)C(F)(F)F (stereo unspecified)	none (no result: GALK inhibitor)
Cc1ccc(C(=O)N(CCCN(C)C)c2nc3ccc(Cl)cc3s2)cc1C	VP16 counter 18µM, RORg inh 10µM
COc1cc(/C=N/Nc2nc3c(c(=O)n(C)c(=O)n3C)n2Cc2ccccc2)ccc1OC(=O)c1ccco1	VP16 counter 17.8µM
Cc1ccccc1OCC(=O)Nc1ccncc1	VP16 counter 11µM, RORg inh inconclusive
O=C(NNC(=S)Nc1ccc(F)cc1)C1CC1c1ccc(Cl)cc1 (stereo unspecified)	VP16 counter 20µM, RORg inh inconclusive
Cc1ccc(C)c(N2CCN(C(=O)CCCn3c(=S)[nH]c4cc5c(cc4c3=O)OCO5)CC2)c1	none (no result: VP16 counter)
CC1=C([N+](=O)[O-])C(c2ccccc2Cl)NC(=O)N1 (stereo unspecified)	none
O=C(Cn1cc(S(=O)(=O)Cc2ccccc2)c2ccccc21)N1CCOCC1	none (no result: Coupling enz)
Cn1cccc1CC(=O)N/N=C/C=C/c1ccco1	rTrxR1 inhibitor 50µM
Cc1cc(NC(=O)CSCC(=O)N(C)Cc2ccc(F)cc2)no1	none (no result: Coupling enz)
Cc1cccc(CS(=O)(=O)c2nnc([C@H](Cc3ccccc3)NC(=O)OC(C)(C)C)o2)c1	rTrxR1 inhibitor 0.4µM, VP16 counter 11µM, RORg inh 11µM
COC(=O)CC1C(=O)NCCN1C(=O)CSc1nc2ccccc2c(=O)n1CC(C)C (stereo unspecified)	VP16 counter inconclusive, RORg inh 11.2µM
CCCCCCOc1ccc(C(=N)N(CCCC)CCCC)c2ccccc12	VP16 counter 22.4µM, RORg inh inconclusive (no result: Coupling enz, GALK inhibitor, TrxR1 substrate, rTrxR1 inhibitor)
Cc1cccc(N2C(=O)CC(Cn3nc(C)cc3C)C2=O)c1 (stereo unspecified)	none
N/C(=N\N=C\c1ccc(O)c(O)c1)c1nonc1N	VP16 counter inconclusive, RORg inh 10µM
O=C(NC(=S)N1CCN(c2ccccc2)CC1)c1ccco1	none (no result: Coupling enz, GALK inhibitor, VP16 counter, RORg inh)
COc1ccc(NC(=S)NCCc2c(C)[nH]c3ccc(OC)cc23)cc1	VP16 counter inconclusive, RORg inh 5.62µM
C/C(=N\NC(=O)Cc1ccccc1)c1ccc(Cl)s1	none (no result: Coupling enz)
CC(C)CN1C(=O)/C(=C/c2ccco2)NC1=S	VP16 counter inconclusive, RORg inh inconclusive (no result: GALK inhibitor)
CCC(=O)NC(=S)Nc1cccc(Cl)c1N1CCCC1	VP16 counter inconclusive, RORg inh 1.1µM
Cc1onc(-c2ccc(Cl)cc2Cl)c1-c1csc(COc2ccccc2)n1	none
COc1cc(CNCCc2ccc(F)cc2)ccc1OCc1ccc(Cl)nc1	RORg inh 2.2µM
c1ccc(-n2c(SCc3ccncc3)nnc2-c2ccco2)cc1	RORg inh inconclusive
COc1ccc(Cl)cc1NC(=O)CC1CCCC1	none
NNC(=O)c1ccc(Cn2cc(Br)c(N)n2)cc1	none
CC(C)(C)c1ccc(C(=O)NCCc2ccccc2)cc1	VP16 counter inconclusive
O=CNCc1nc2ccccc2n1CCCc1ccccc1	none
Cc1cccnc1Nc1nc(-c2ccccn2)cs1	VP16 counter inconclusive, RORg inh 0.0224µM
CN1/C(=C\C(=O)C(F)F)C(C)(C)c2ccccc21	none
CCC(=O)Nc1cccc(NC(=S)NC(=O)c2ccc(Cl)cc2Cl)c1	VP16 counter inconclusive, RORg inh inconclusive
O=C(Oc1c(CN2CCOCC2)cc(Cl)c2cccnc12)c1ccc(F)cc1	none
C=C(C)CNC(=S)N/N=C/c1c(F)cccc1F	VP16 counter 6.3µM, RORg inh 1.8µM
O=C(/C=C/c1ccccc1)Nc1scc(-c2ccccc2)c1C(=O)O	VP16 counter inconclusive
COc1ccc(C(=O)Nc2nnc(SCC(=O)Nc3ccc(NC(C)=O)cc3)s2)c(OC)c1	RORg inh inconclusive (no result: Coupling enz)
Cc1cc(SC(C)C(=O)NCC(=O)Nc2ccc(F)c(F)c2F)nc2ccccc12 (stereo unspecified)	VP16 counter inconclusive, RORg inh 10µM
c1ccc2oc(-c3[nH]ncc3CN(Cc3ccncc3)CC3CCCO3)cc2c1 (stereo unspecified)	none
COc1ccc(NC(=O)c2nc[nH]c2C(=O)N2CCC(C)CC2)cc1	VP16 counter inconclusive, RORg inh 13µM
C/C(=N\NC(=O)C1CC1)c1ccccc1Br	VP16 counter 10µM, RORg inh inconclusive
COc1ccc(CCNC(=O)C(=O)NCC2OCCN2S(=O)(=O)c2ccc(C)cc2)cc1OC (stereo unspecified)	VP16 counter 10µM (no result: GALK inhibitor)
COC(=O)c1ccccc1NC(=O)c1nc(S(=O)(=O)Cc2ccccc2F)ncc1Cl	rTrxR1 inhibitor inconclusive (no result: Coupling enz, GALK inhibitor, VP16 counter, RORg inh)
CN1CC2CCCC3(C1)C(=O)NC1(CCCCC1)N=C23 (stereo unspecified)	none
Cc1ccc2oc(/N=C(\N)NC(=O)C(C)(C)C)nc2c1	VP16 counter 0.447µM, RORg inh 0.0501µM
CCOC(=O)Cc1csc(NC(=O)/C=C/c2ccco2)n1	rTrxR1 inhibitor 79.4µM
CC(C)CN=Cc1c(O)c([N+](=O)[O-])cc2oc3c(c12)CCCC3	Coupling enz -32
COCCCNC(=S)Nc1ccc(OC(F)F)cc1C	RORg inh 11µM
COc1ccc(/C=N/NC(N)=S)cc1OC(=O)c1cccc2ccccc12	VP16 counter 5.01µM, RORg inh 2.51µM
Cc1cc2nc(C3CCCN(C(=S)Nc4ccccc4C)C3)[nH]c2cc1C (stereo unspecified)	RORg inh 20µM
COc1ccc(C(=O)Nc2nnc(SCC(=O)NCc3ccco3)s2)c(OC)c1	VP16 counter 10µM, RORg inh 11.2µM (no result: Coupling enz)
